Assay results as given in paper PMC8384837, “Expanding the binding specificity for RNA recognition by a PUF domain”.
Changes are numbered by the printed parent chain.

How the values were obtained:
Assay in all cases: yeast three-hybrid, YBZ-1, SC-Leu-His + 0.5 mM 3-AT, 4 days
Settings in all cases: tags: N-Gal4 AD-HA kept; label: inside an RPR1-promoter hybrid RNA with tandem MS2 sites; ssRNA
PUM1 PUF domain R3-CRC = PUM1 PUF domain R3-CRC (Homo sapiens, UniProt Q14671 828-1176, Q939C)
Outline: (§1)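 Pumilio-1 PUF domain libraries, randomized (NNK) at the three base-contacting residues of each repeat, were co-expressed with matching RNA elements from a centromeric plasmid in strain YBZ-1 (LexA–MS2 coat fusion, HIS3 reporter). Transformants were plated on SC-Leu (input) and SC-Leu-His + 0.5 mM 3-AT (selection) for four days, and repeat regions were PCR-amplified and Illumina-sequenced. The interaction score is the log2 change in variant frequency from input to selection, with pseudocount 1 where absent.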

PUM1 PUF domain R3-SIR = PUM1 PUF domain R3-SIR (Homo sapiens, UniProt Q14671 828-1176, C935S;R936I;Q939R)
Outline: as §1

PUM1 PUF domain R4-VPS = PUM1 PUF domain R4-VPS (Homo sapiens, UniProt Q14671 828-1176, N971V;H972P;Q975S)
Outline: as §1

PUM1 PUF domain R8-NWR = PUM1 PUF domain R8-NWR (Homo sapiens, UniProt Q14671 828-1176, Y1123W;Q1126R)
Outline: as §1

PUM1 PUF domain R6-LWK = target: T1, PUM1 PUF domain R6-LWK (Homo sapiens, UniProt Q14671 828-1176, N1043L;Y1044W;Q1047K)
T1 sequence: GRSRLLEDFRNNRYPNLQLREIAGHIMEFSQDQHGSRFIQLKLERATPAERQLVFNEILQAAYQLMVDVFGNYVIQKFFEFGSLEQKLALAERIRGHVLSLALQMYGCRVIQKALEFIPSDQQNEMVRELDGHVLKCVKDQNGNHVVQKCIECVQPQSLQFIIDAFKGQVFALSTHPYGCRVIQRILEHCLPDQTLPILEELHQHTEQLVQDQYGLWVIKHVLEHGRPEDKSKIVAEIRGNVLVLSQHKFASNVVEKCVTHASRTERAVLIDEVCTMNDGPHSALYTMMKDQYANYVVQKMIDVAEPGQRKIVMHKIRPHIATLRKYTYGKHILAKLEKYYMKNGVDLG
Outline: as §1

PUM1 PUF domain R6-VWS = target: T2, PUM1 PUF domain R6-VWS (Homo sapiens, UniProt Q14671 828-1176, N1043V;Y1044W;Q1047S)
T2 sequence: T1 sequence with L216V, K220S
Outline: as §1

PUM1 PUF domain R4-SNS = PUM1 PUF domain R4-SNS (Homo sapiens, UniProt Q14671 828-1176, N971S;H972N;Q975S)
Outline: as §1

PUM1 PUF domain R1-NYS = PUM1 PUF domain R1-NYS (Homo sapiens, UniProt Q14671 828-1176, S863N;R864Y;Q867S)
Outline: as §1

PUM1 PUF domain R6-CWI = target: T3, PUM1 PUF domain R6-CWI (Homo sapiens, UniProt Q14671 828-1176, N1043C;Y1044W;Q1047I)
T3 sequence: T1 sequence with L216C, K220I
Outline: as §1

PUM1 PUF domain R5-YNG = PUM1 PUF domain R5-YNG (Homo sapiens, UniProt Q14671 828-1176, C1007Y;R1008N;Q1011G)
Outline: as §1

PUM1 PUF domain R5-TYF = PUM1 PUF domain R5-TYF (Homo sapiens, UniProt Q14671 828-1176, C1007T;R1008Y;Q1011F)
Outline: as §1

PUM1 PUF domain R3-CRA = PUM1 PUF domain R3-CRA (Homo sapiens, UniProt Q14671 828-1176, Q939A)
Outline: as §1

PUM1 PUF domain R8-IRR = PUM1 PUF domain R8-IRR (Homo sapiens, UniProt Q14671 828-1176, N1122I;Y1123R;Q1126R)
Outline: as §1

PUM1 PUF domain R5-NAR = PUM1 PUF domain R5-NAR (Homo sapiens, UniProt Q14671 828-1176, C1007N;R1008A;Q1011R)
Outline: as §1

PUM1 PUF domain R5-KTC = PUM1 PUF domain R5-KTC (Homo sapiens, UniProt Q14671 828-1176, C1007K;R1008T;Q1011C)
Outline: as §1

PUM1 PUF domain R5-RKD = PUM1 PUF domain R5-RKD (Homo sapiens, UniProt Q14671 828-1176, C1007R;R1008K;Q1011D)
Outline: as §1

PUM1 PUF domain R1-YFR = PUM1 PUF domain R1-YFR (Homo sapiens, UniProt Q14671 828-1176, S863Y;R864F;Q867R)
Outline: as §1

GGCUAGAACUAGUGGAUCCCCCGGCGCCCGGCGGCUCGAGCCCGGGUAAGUGUAAUUAGUCUGCAUGCCGCCGGGCGCCAUGCCUGCAGGUCGACUCUAGAAAACAUG
binding signal (PUM1 PUF domain R3-CRC): 2.22 log2 enrichment (interaction score)
binding signal (PUM1 PUF domain R3-SIR): 1.21 log2 enrichment (interaction score)

GGCUAGAACUAGUGGAUCCCCCGGCGCCCGGCGGCUCGAGCCCGGGUAAGUGUAAAUAGUCUGCAUGCCGCCGGGCGCCAUGCCUGCAGGUCGACUCUAGAAAACAUG
binding signal (PUM1 PUF domain R3-CRC): 2.51 log2 enrichment (interaction score)
binding signal (PUM1 PUF domain R4-VPS): 1.66 log2 enrichment (interaction score)
binding signal (PUM1 PUF domain R8-NWR): 2.23 log2 enrichment (interaction score)
binding signal (PUM1 PUF domain R6-LWK): 5.88 log2 enrichment (interaction score)
binding signal (PUM1 PUF domain R6-VWS): 2.66 log2 enrichment (interaction score)
binding signal (PUM1 PUF domain R4-SNS): 2.68 log2 enrichment (interaction score)
binding signal (PUM1 PUF domain R1-NYS): 2.51 log2 enrichment (interaction score)
binding signal (PUM1 PUF domain R6-CWI): 4.75 log2 enrichment (interaction score)
binding signal (PUM1 PUF domain R5-YNG): 2.79 log2 enrichment (interaction score)
binding signal (PUM1 PUF domain R5-TYF): 2.88 log2 enrichment (interaction score)
binding signal (PUM1 PUF domain R3-CRA): 2.9 log2 enrichment (interaction score)
binding signal (PUM1 PUF domain R8-IRR): 1.39 log2 enrichment (interaction score)

GGCUAGAACUAGUGGAUCCCCCGGCGCCCGGCGGCUCGAGCCCGGGUAAGUGUCAAUAGUCUGCAUGCCGCCGGGCGCCAUGCCUGCAGGUCGACUCUAGAAAACAUG
binding signal (PUM1 PUF domain R5-NAR): 4.29 log2 enrichment (interaction score)
binding signal (PUM1 PUF domain R5-KTC): 4.69 log2 enrichment (interaction score)
binding signal (PUM1 PUF domain R5-RKD): 4.06 log2 enrichment (interaction score)

GGCUAGAACUAGUGGAUCCCCCGGCGCCCGGCGGCUCGAGCCCGGGUAAGUGUAAAUGGUCUGCAUGCCGCCGGGCGCCAUGCCUGCAGGUCGACUCUAGAAAACAUG
binding signal (PUM1 PUF domain R1-YFR): 2.6 log2 enrichment (interaction score)

GGCUAGAACUAGUGGAUCCCCCGGCGCCCGGCGGCUCGAGCCCGGGUAAGUGUAAGUAGUCUGCAUGCCGCCGGGCGCCAUGCCUGCAGGUCGACUCUAGAAAACAUG
binding signal (PUM1 PUF domain R3-CRC): 2.62 log2 enrichment (interaction score)
binding signal (PUM1 PUF domain R3-CRA): 1.42 log2 enrichment (interaction score)
binding signal (PUM1 PUF domain R3-SIR): 2.77 log2 enrichment (interaction score)
